# Most compounds without a hit are left out; they make up all but 5.5% or so of the library.
# VP16 counter: Gal4-VP16 reporter inhibition counter-screen; Drosophila S2 Gal4-VP16 UAS-luciferase, luminescence, 20 h; Potency, µM (doses to about 53.6 µM), inactives show at the top dose activity, negative = inhibition, hits mostly inhibitors; 310,000 compounds, 3.5% hits;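 note: Gal4-VP16 expression switched on by copper sulfate through the metallothionein promoter; potency is the fitted concentration of half-maximal effect; % is set by controls: 0 for no effect and ±100 for the full control effect; nearly all actives have a fitted effect of over 50% in size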
# RORg inh: blocks mouse ROR gamma transcriptional activity | Drosophila S2 Gal4-RORgamma UAS-luciferase reporter, 20 h | Potency, µM (series often up to 53.6 µM), for inactives: at the top dose activity change, negative = inhibition, usual class: inhibitors | 310,000 compounds, 5.4% hits; note: potency is the fitted concentration of half-maximal effect; % is set by controls: 0 for no effect and ±100 for the full control effect; nearly all actives have a fitted effect of over 60% in size
#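 Using a luciferase readout, inhibitors were identified by reduced reporter activity in Drosophila cells coexpressing a copper-inducible Gal4–ROR gamma fusion and UAS-driven Photinus luciferase, incubated 20 hr after 700 uM copper sulfate.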
# CtBP-E1A blk: inhibitors of CtBP/E1A interaction. AlphaScreen GST-E1A/His-CtBP binding, 1536-well; hits give low values. activity change, % (no concentration beside the values). 340,000 compounds, 0.49% hits. AID 651724; in the data active = activity change below about -65%; inconclusive = mostly about -30% to -63%; note: % is set by controls: 0 for no effect and ±100 for the full control effect
#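 Homogeneous bead-based format: GST-tagged E1A captured on glutathione donor beads, His-tagged CtBP on nickel acceptor beads; compounds precede bead addition by 2 h at 37 °C.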
# Six1-Eya2 blk: inhibitors of human Six1/Eya2 interaction. AlphaScreen GST-Six1/His-Eya2 binding, biochemical; hits give low values. activity change, % (test concentration not listed). Q15475+O00167. AID 651725. 360,000 compounds, 0.56% hits; in the data active = activity change below about -65%; inconclusive = mostly about -30% to -63%; note: % is set by controls: 0 for no effect and ±100 for the full control effect
#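 Compounds are tested against tagged Six1 and Eya2 proteins bridged by glutathione donor and nickel acceptor beads; after a one-hour incubation at 37 °C without light, AlphaScreen emission is recorded.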
# CBFb RUNX1 block: blocks binding between human CBF-beta and RUNX1 | Q01196+Q13951 | AID 1477 | AlphaScreen CBFb-His/RUNX1-biotin binding, biochemical | Potency, µM (titrated, usually from 59.8 µM), for inactives: top-dose activity, negative = inhibition, actives largely listed as inhibitors | 230,000 tested, under 10 active; note: % of control where 0% means no effect
#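 AlphaScreen proximity signal reports loss of binding between His-tagged CBF-beta and biotin-labelled RUNX1, each at 30 nM. Proteins are pre-associated for 20 minutes, compounds added for 15 minutes, then beads for 90 minutes, all at ambient temperature.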
# MBNL1 CUG block: blocks human MBNL1 binding to CUG repeat RNA; TR-FRET MBNL1-His/biotin-(CUG)12 binding, 665/545 ratio; 280,000 compounds, 0.036% hits; Q9NR56; Potency, µM (top dose mostly 57.5 µM), without a hit: at the top dose activity change, negative = inhibition, usual class: inhibitors; active = well fitted inhibition curve with a large enough effect in the signal ratio, with a control signal flat, not every such curve was filed as active; inconclusive = small, poorly fitted or top-dose-only effect, or effect the other way, or a change in a side signal; inactive = no such curve, though single readings can be large or run the other way; the % refers to the signal ratio; note: potency is the fitted concentration of half-maximal effect; % is set by controls: 0 for no effect and ±100 for the full control effect
# Target sequence (Q9NR56 whole entry, looked up): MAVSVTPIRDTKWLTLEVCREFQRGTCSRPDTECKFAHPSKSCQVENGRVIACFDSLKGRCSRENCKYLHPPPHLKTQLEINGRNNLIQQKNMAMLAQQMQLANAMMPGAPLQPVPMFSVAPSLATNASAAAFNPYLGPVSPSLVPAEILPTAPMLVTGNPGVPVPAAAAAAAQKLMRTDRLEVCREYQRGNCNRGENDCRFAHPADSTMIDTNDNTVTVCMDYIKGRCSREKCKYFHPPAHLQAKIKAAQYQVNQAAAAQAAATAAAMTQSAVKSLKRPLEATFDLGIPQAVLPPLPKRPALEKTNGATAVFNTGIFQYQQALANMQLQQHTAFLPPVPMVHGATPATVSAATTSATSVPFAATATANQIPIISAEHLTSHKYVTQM
#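 MBNL1-His + Biotin-(CUG)12, cpd titration 92 nM–58 uM; Tb anti-His Ab 0.055 ng/ul, SA-XL665 5 nM (final); 60 min RT; ratiometric 665/545 nm, Ex 340 nm; normalized to buffer and full-complex controls.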
# Active calls of the source: *; ? = inconclusive; · = no result given; [ ] = dose if it differs, or a comment. Unless noted, calls come from the whole dose curve; as a rule, active = well fitted curve in the direction sought with a large enough effect; inconclusive = small, poorly fitted or top-dose-only effect, or another doubt; inactive = no such curve, though single readings can be large; an effect the other way counts as inactive or inconclusive.
SMILES,VP16 counter,RORg inh,CtBP-E1A blk,Six1-Eya2 blk,CBFb RUNX1 block,MBNL1 CUG block
COC(=O)c1cc(S(=O)(=O)N2CCC(C)CC2)cn1C,-0.4%,-9.5%,·,0.2,·,2.1%
COc1ccc(CNc2ncnc3c2[nH]c2cc(OC)c(OC)cc23)cc1,-10.7%,5.6%,?,?,-14.7%,-3.0%
c1ccc(Cn2c(CNc3nc4ccccc4n3CCN3CCCCC3)nc3ccccc32)cc1,?,?,-17.7,-23.4,-6.9%,?
CCOc1ccc(NS(=O)(=O)c2csc(C(N)=O)c2)cc1,-16.7%,?,-14.6,5.5,·,-5.1%
CC(C)(C)NC(=S)Nc1ccc(Br)cc1,-84.4%,2µM*,5.9,0.8,3.8%,-1.1%
CN(C(=O)c1cc2n(n1)C(C(F)(F)F)CC(c1ccco1)N2)c1ccc(OC(F)(F)F)cc1 (centres undefined),17.8µM*,?,-3.9,1.2,2.0%,-2.6%
C[C@H]1Cc2c(COc3ccccc3)nc3c(c2CO1)CN(S(=O)(=O)c1ccc(C#N)cc1)CC3,·,·,·,·,14.7%[13.1 µM],·
O=C(c1ccc2c(=O)n3c(nc2c1)CCCCC3)N1CCN(c2cccc(Cl)c2)CC1,1.9%,33.5%,-18.9,?,·,-5.0%
COc1ccccc1C(=O)NCCNC(=O)c1ccc(C)nc1,-2.6%,-14.0%,-1.1,2.0,·,-1.5%
Cc1ccccc1NC(=S)N(Cc1cccs1)C1CCCC1,?,?,-13.2,-4.0,5.4%,-0.8%
COc1cc(CNC2CCCC2)cc(Cl)c1OCc1ccccc1F,-11.6%,-33.9%,-6.5,2.8,26.1%,-12.1%
Cc1ccccc1-n1c(=S)[nH]c2nc3c(cc2c1=O)CCCC3,4.47µM*,1.26µM*,2.7,4.9,6.9%,16.4%
S=c1nc(-c2ccc(Cl)cc2)[nH][nH]1,-23.4%,8.91µM*,1.0,1.3,-0.8%,-10.7%
CCN(CC(=O)NC1CCS(=O)(=O)C1)C(=O)c1cc(OC)c(OC)c(OC)c1 (centres undefined),·,·,2.4,-1.9,·,·
Cc1cc(Nc2cccc(Cl)c2Cl)n2ncnc2n1,?,12.6µM*,14.1,6.9,·,-4.6%
Cc1ccc(-c2cc(C(=O)N/N=C\c3cnn(C)c3C)c3ccccc3n2)cc1C,?,11.2µM*,-2.9,-24.7,0.4%,-1.7%
Cc1ccsc1/C=N/NC(=O)c1nnn(-c2nonc2N)c1-c1ccccc1,20µM*,7.08µM*,-6.2,-6.3,·,19.5%
Cc1cc(=O)oc2cc(NC(=O)CN3C(=O)NC(C)(c4ccccc4)C3=O)ccc12 (centres undefined),·,·,-3.4,-5.1,·,·
COc1ccc(C)cc1C(=O)CCC(=O)N1CCN(c2ccccc2F)CC1,·,·,-0.6,-0.8,·,·
Cc1ccc2cccc(OCc3ccc(F)cc3)c2n1,?,?,·,6.0,·,12.8%
C=CCN(CC=C)C(=S)NC(=O)/C=C/c1ccc(C)cc1,?,6.31µM*,14.3,-5.5,-4.4%,-18.9%
O=C(CCN1CCC(c2ccccc2)C1)c1ccccc1 (centres undefined),3.0%,-8.8%,11.2,2.8,2.3%,-1.8%
Fc1ccc2[nH]c3c(N4CCc5ccccc5C4)ncnc3c2c1,3.16µM*,11.2µM*,-2.7,-7.6,0.4%,·
CC(C)c1onc(-c2c(Cl)cccc2Cl)c1COc1ccc(/C=C/c2cccc(C(=O)O)c2)c(Cl)c1,5.62µM*,-44.9%,·,·,-4.0%,·
Cc1cccc(C2=N[C@@H](Cc3ccccc3)CO2)c1,-15.3%[96.6 µM],-25.4%[96.6 µM],·,·,32.5%[89.1 µM],·
Oc1ccc(/C=N/Nc2nc(-c3cccnc3)nc3ccccc23)c(O)c1,11.2µM*,?,-78.5*,-66.7*,-11.3%,?
CCOc1ccc(C(=O)NCC(c2ccco2)N2CCOCC2)cc1 (centres undefined),·,·,2.2,0.3,·,·
CC(C)CC(=O)NNC(=S)Nc1ccc(S(N)(=O)=O)cc1,-3.0%[10 µM],17.8µM*,-7.3,6.6,1.6%,-2.4%

# High-throughput results: PubChem, National Center for Advancing Translational Sciences (NCATS)
